A selection: hits, their analogues and other compounds. The true share with any hit is near 4.2%.
PfHsp90 yeast 2 = growth inhibition of PfHsp90-expressing yeast, primary screen, antimalarial PfHsp90 inhibitor project, S. cerevisiae, BacTiter-Glo luminescence, single point, set 2; inhibition, % at 9.4 µM; hit rate 0.32% among 310,000; BacTiter-Glo ATP, 48 h; yeast lacking PDR1 and PDR3 efflux regulators;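 active = every replicate shows inhibition above about 80%, whatever the replicate mean, limit read from the data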;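 note: 0% = DMSO neutral controls and 100% = 20 µM radicicol positive controls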
tim10-1 inh = growth inhibitors of tim10-1 mutant yeast, primary screen, luminescence, uHTS | S. cerevisiae tim10-1 ts strain growth, BacTiter-Glo, 24 h | inhibition, % at 20 µM | hit rate 2.2% among 330,000 | AID 463190, 2010;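 active = inhibition of at least 40%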;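 note: mutant grown at 25 °C; 0% = DMSO wells with yeast and 100% = wells holding no yeast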
tim23-1 inh = growth inhibitors of tim23-1 mutant yeast, primary screen, luminescence, uHTS; S. cerevisiae tim23-1 growth, BacTiter-Glo luminescence, 24 h; AID 463212, 2010; hit rate 1.3% among 330,000; inhibition, % at 20 µM;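 active = growth inhibition of the mutant yeast at or above 50%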;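 note: temperature-sensitive mutant grown at 25 °C; plate controls were DMSO-treated mutant yeast for no effect and medium wells lacking yeast for full effect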
NLRP3 yeast inh = NALP3 inflammasome inhibitors in reconstituted yeast, primary screen, luminescence, uHTS; hit rate 0.39% among 330,000; inhibition, % at 10 µM; AID 2825, 2010; Yeast reconstituted NLRP3/ASC/caspase-1, beta-gal luminescence, 24 h;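 active = inhibition of 50% or more; inactive = inhibition below 50%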;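 note: plate controls were induced DMSO wells for no effect and uninduced yeast grown without galactose for full effect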
NALP1 yeast inh = NALP1 inflammasome inhibitors in reconstituted yeast, colorimetric, S. cerevisiae, triplicate retest | S. cerevisiae NALP1/ASC/caspase-1 growth, X-gal OD620, 72 h | inhibition, % at 10 µM | hit rate 0.61% among 280,000; in the data active = inhibition mostly above about 24%, no sharp cut-off; inactive = mostly below about 32%
TIM10 inh = growth inhibitors of isogenic TIM10 control yeast, primary screen, counter-screen for tim10-1 yeast inhibitor project, luminescence, uHTS. S. cerevisiae TIM10 strain growth, BacTiter-Glo luminescence, 24 h. inhibition, % at 10 µM. hit rate 1.4% among 330,000. AID 463195, 2010;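 active = inhibition of 40% or more at the single tested concentration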;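 note: wild-type TIM10 isogenic control strain grown at permissive 25 °C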
tim10-1 conf = growth inhibitors of tim10-1 mutant yeast, confirmation, single concentration, luminescence, S. cerevisiae | S. cerevisiae tim10-1 ts strain growth, BacTiter-Glo, 24 h | shares compounds with tim10-1 inh | AID 463213, 2010 | hit rate 56% among 7,400 | inhibition, % at 20 µM;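 active = inhibition of yeast growth at or above a set limit in either of two repeat tests at 20 µM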;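 note: tim10-1 mutant grown at permissive 25 °C to find synthetic lethal compounds; 0% = DMSO yeast wells and 100% = medium wells without yeast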
tim10 confirm = growth inhibitors of wild-type TIM10 yeast, confirmation, counter-screen for tim10-1 synthetic lethality project, single concentration, luminescence, S. cerevisiae; shares compounds with TIM10 inh; S. cerevisiae tim10 strain growth, BacTiter-Glo luminescence, 24 h; inhibition, % at 10 µM; hit rate 63% among 4,600; AID 463215, 2010;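 active = inhibition of yeast growth at or above a set limit in either of two replicates at 10 µM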;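 note: this counterscreen used the strain with wild-type TIM10; 0% = yeast with DMSO and 100% = medium wells lacking yeast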
tim23-1 confirm = tim23-1 mutant yeast growth inhibitors, confirmation, luminescence, single concentration. shares compounds with tim23-1 inh. S. cerevisiae tim23-1 growth, BacTiter-Glo luminescence, 24 h. inhibition, % at 20 µM. hit rate 83% among 4,400. AID 463218, 2010;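 active = inhibition above about 39% in either of two replicate wells at 20 µM, limit read from the data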;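 note: temperature-sensitive tim23-1 mutant grown at 25 °C; 0% = DMSO wells with yeast and 100% = medium wells without yeast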
* marks the source's active call; other numbers are inactive results; . = no result given.

SMILES	PfHsp90 yeast 2	tim10-1 inh	tim23-1 inh	NLRP3 yeast inh	NALP1 yeast inh	TIM10 inh	tim10-1 conf	tim23-1 confirm	others
Cc1cccc(N2C(=O)/C(=C\c3ccc(OC(F)F)cc3)c3ccccc3C2=O)c1	97*	51*	68*	-1	24	34	25	58*
CCN1CCN(S(=O)(=O)c2ccc(Cl)c(C(=O)Nc3nnc(C)s3)c2)CC1	.	-18	-2	7	.	-2	.	.
CC1CN(C(=O)CCCN2C(=O)c3ccccc3C2=O)CC(C)O1 (centres undefined)	1	11	15	13	13	1	.	.
Cc1nc2ccccc2n1/N=C/c1ccc([N+](=O)[O-])s1	-84	76*	55*	13	38	62*	30	63*	tim10 confirm=-8
CC1CCc2nc(NC(=O)CN3CCN(c4ccc(F)cc4)CC3)sc2C1 (centres undefined)	45	51*	55*	22	10	28	28	37
O=C(Nc1cccc(Cl)c1)c1ccc(Cn2cc(Cl)cn2)cc1	18	60*	68*	50	40	73*	47*	76*	tim10 confirm=17
Cc1ccc(S(=O)(=O)NCC(C)n2nc(C)cc2C)cc1 (centres undefined)	8	-3	-3	1	16	4	.	.
CC(OC(=O)c1ccc(Cl)nc1)C(=O)Nc1ccc2c(c1)OCO2 (centres undefined)	-26	-9	5	8	.	-6	.	.
Cc1cc(C(=O)COC(=O)CC2Sc3ccccc3NC2=O)c(C)n1-c1ccc(Br)cc1 (centres undefined)	2	28	23	-1	27	23	.	.
Cc1ccc(S(N)(=O)=O)cc1NC(=O)C(c1ccccc1)c1ccccc1	-26	-12	-1	8	-10	1	.	.
CCOn1c(=O)c(-c2cccs2)[n+]([O-])c2ccccc21	15	57*	62*	11	13	35	41*	68*
O=C(Nc1cccc(-c2ccc(N3CCOCC3)nn2)c1)c1ccc(Cl)cc1	18	1	-1	3	.	-3	.	.
CCOc1cccc(CNc2ccc(O)cc2)c1OCc1ccc(Cl)cc1Cl	-4	42*	62*	5	11	33	35*	54*
Cc1nnnn1/C(=C\c1ccccc1)C(=O)OCC(=O)NC1CCCCC1	2	47*	54*	25	.	41*	35*	47*	tim10 confirm=50*
CCc1ccc(OCC(=O)Nc2ccc3[nH]ncc3c2)cc1	-6	14	32	23	12	12	.	.
CCOC(=O)CC1=NN(c2ccccc2)C(=O)/C1=C\c1ccc(N(C)C)cc1	3	43*	51*	18	15	51*	43*	53*	tim10 confirm=53*
CCN(CC)CCN(C(=O)c1ccc2c(c1)CCCC2)c1nc2cc(OC)c(OC)cc2s1	-20	61*	66*	28	15	49*	40*	61*	tim10 confirm=46*
Cc1ccc2nc(N3CCN(C=O)CC3)nc(-c3ccccc3)c2c1	-43	43*	60*	34	-23	29	10	42*
COc1cnc(-c2ccccn2)nc1Sc1cccc(Cl)c1	-23	44*	63*	33	-11	31	28	55*
CC1CCCCC12NC(=O)N(CC(=O)N1CCN(C(=O)c3cccs3)CC1)C2=O (centres undefined)	-2	-13	-18	18	.	3	.	.
COc1ccc(C(=O)c2cc3c(cc2[N+](=O)[O-])OCCO3)cc1	9	21	19	7	0	-11	.	.
CN(C(=O)Cn1nnc2ccccc2c1=O)C1CCCCC1	5	7	13	23	20	5	.	.
Cc1nc2ccccn2c1C(=O)N/N=C/c1cc(C)n(-c2ccc(Br)cc2)c1C	12	44*	60*	-2	-22	31	22	41*
CCCN1CCN(c2ncnc3scc(C4COc5ccccc5O4)c23)CC1 (centres undefined)	-11	31	24	-4	9	1	.	.
O=S(=O)(c1ccccc1)N1CCN(c2ccnc3cc(Cl)ccc23)CC1	10	58*	63*	2	19	16	53*	66*
SMILES	PfHsp90 yeast 2	tim10-1 inh	tim23-1 inh	NLRP3 yeast inh	NALP1 yeast inh	TIM10 inh	tim10-1 conf	tim23-1 confirm	others
Oc1c(Br)cc(Cl)cc1C=Nc1ccccc1Br	0	46*	84*	4	33	38	25	79*
O=C(COc1ccccc1)NC(=S)Nc1cccc2cc(O)ccc12	28	2	14	36	13	0	.	.
Cc1nn(-c2ccccc2)c(C)c1/C=N/NC(=O)c1ccc(F)cc1	-12	20	16	-2	.	12	.	.
CC1=C/C(=C\c2ccc3c(c2)OCO3)C(=O)S1	-2	48*	53*	-9	0	46*	39*	20	tim10 confirm=40*
COC(CNC(=O)CNC(=S)N(Cc1ccccc1)Cc1cccs1)OC	-4	16	12	9	-9	-7	.	.
CS(=O)(=O)CCC(C(=O)OCC(=O)c1ccc(Cl)cc1)N1C(=O)c2ccccc2C1=O (centres undefined)	0	14	8	4	2	-12	.	.
c1ccc(CNc2nc(-c3ccccn3)nc3ccccc23)cc1	-15	12	-15	48	25	28	.	.
Clc1cccc(Cl)c1/C=C/c1nc2ccccc2[nH]1	11	45*	85*	38	10	65*	34*	88*	tim10 confirm=53*
Cc1cccc(NC(=O)COC(=O)c2ccc([N+](=O)[O-])o2)c1C	41	-60	-45	3	-5	-118	.	.
CCN1/C(=C/C(C)=C/c2sc3ccccc3[n+]2CC)Sc2ccccc21	72	80*	82*	-6	8	79*	76*	82*	tim10 confirm=88*
Cc1c(NC(=O)COC(=O)c2cccn2C)c(=O)n(-c2ccccc2)n1C	.	-7	-11	0	.	-6	.	.
Cc1ccc(S(=O)(=O)CC(=O)c2cc3cccc(C)c3oc2=O)cc1	-32	42*	53*	5	3	1	-23	32
Cc1ccccc1S(=O)c1ccccc1C(=O)O (centres undefined)	-7	10	18	-2	-10	15	.	.
COc1ccc(C(=O)/C=C/c2cccs2)c(OC(=O)N2CCOCC2)c1	-7	50*	51*	0	31	52*	34*	42*	tim10 confirm=40*
